What all share (assay): NCI-60 one-dose screen, 48 h (100 = growth as untreated, 0 = no growth, -100 = all killed)
Settings in all cases: 10 µM unless noted

Test [1] deals with HCT-15 colon.
The test system of test [2] is HT29 colon.
Test [3] has as its system SNB-75 CNS.
Test [4] has as its system SNB-19 CNS.
The test system of test [5] is U251 CNS.
The test system of test [6] is PC-3 prostate.
The subject of test [7] is SK-MEL-5 melanoma.
The test system of test [8] is UACC-62 melanoma.
The test system of test [9] is LOX IMVI melanoma.
The test system of test [10] is SK-MEL-28 melanoma.
Test [11] deals with EKVX NSCLC.
Test [12] deals with SN12C renal.
Test [13] deals with UO-31 renal.
Test [14] has as its system TK-10 renal.
The subject of test [15] is ACHN renal.
Test [16] relates to CAKI-1 renal.
Test [17] concerns A498 renal.
For test [18], the system named is CCRF-CEM leukemia.
Test [19] has as its system MOLT-4 leukemia.

This is part of a sample that, as a whole, favours compounds with a hit. Of some 83,000 tested, about 20% had one in any assay.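 Cell lines were cultured in 96-well plates, exposed to a single compound concentration, and assessed for percent growth 48 hours later.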 Values without a mark were called inactive. Active and inactive are the calls of the source. The calls were made as follows: active = growth percent below 10; inactive = the rest.

Turning to `CC[C@@H]1C(=O)N(C)c2cnc(Nc3ccc(C(=O)NC4CCC(N5CCN(CC6CC6)CC5)CC4)cc3OC)nc2N1C(C)C` (stereo partly drawn), the growth in test [1] is 2.76% (active); in [2], -25.9% (active); in test [3], -8.67% (active); in test [4], 25.9%; in [5], -16.3% (active); in test [6], 9.7% (active). The growth in test [7] is -96.5% (active); in test [8], -47.3% (active); in [9], -72.1% (active); in test [10], -72.3% (active); in test [11], 21.2%; in test [12] it was 7.06% (active). The growth was -52.3% (active) in test [13]; 19.9% in [14]; -3.77% (active) in test [15]; 10.6% in test [16]; -51.8% (active) in [17]; 0.0303% (active) in [18]. The growth in test [19] was -19.6% (active).
As to `O=C1CCC(=O)CC1`, the growth in test [1] is 102%; in test [2] it was 102%; in [3], 88.8%; in test [4] it was 93.9%; in test [5], 99.4%; in test [6], 92.7%. The growth was 109% in test [7]; 99% in test [8]; 101% in test [9]; 112% in [10]; 98.8% in test [11]; 90% in test [12]. Further, the growth in test [13] was 86.4%; in [14] it was 96.4%; in [15] it was 109%; in test [16], 96.5%; in test [17], 104%; in test [18], 98.1%. Also, the growth in test [19] is 101%.
`O=C(c1ccc(/C=C/c2n[nH]c3ccccc23)cc1)N1CCNCC1`: the growth was 40.3% in test [1]; 13.5% in test [2]; 0.841% (active) in test [3]; 68.7% in [4]; 58.9% in test [5]; 38.3% in test [6]. Besides, the growth was 53.1% in [7]; 48.7% in test [8]; 5.66% (active) in test [9]; 46.2% in test [10]; 71% in test [11]; 22.5% in test [12]. Moreover, the growth is -7.82% (active) in test [13]; 53% in [14]; 36.5% in test [15]; 11.7% in test [16]; 37.9% in test [17]; 53.2% in test [18]. Also, the growth in test [19] was 19.9%.
`Cc1ccc(Nc2nccc(N(C)c3ccc4c(C)n(C)nc4c3)n2)cc1S(N)(=O)=O`: the growth was 14.3% in test [1]; 3.61% (active) in test [2]; -25.9% (active) in [3]; 30.9% in test [4]; 18.8% in test [5]; 45.2% in test [6]. Also, the growth was -34% (active) in test [7]; -18.3% (active) in test [8]; -30.1% (active) in test [9]; 8.83% (active) in test [10]; 25.7% in [11]; 25.7% in [12]. Moreover, the growth in [13] was -2.51% (active); in test [14] it was 21.2%; in test [15] it was 25.8%; in test [16], 15.1%; in [17] it was -57% (active); in [18], 34%. In [19], the growth is 5.93% (active).
As to `CNC(=O)c1ccccc1Nc1nc(Nc2ccc3c(c2OC)CCC[C@H](N2CCN(CCO)CC2)C3)ncc1Cl`, the growth in test [1] was 0.498% (active); in test [2], -44.3% (active); in [3], -5.43% (active); in test [4], 18.8%; in test [5] it was -19.4% (active); in [6], 22.9%. Moreover, the growth in test [7] is -92.4% (active); in test [8], -45% (active); in test [9] it was -89.6% (active); in test [10] it was -77.1% (active); in test [11] it was 11.8%; in [12], 7.63% (active). Moreover, the growth in [13] was 6.91% (active); in [14] it was 26.2%; in [15] it was 5.75% (active); in test [16] it was -26.6% (active); in [17] it was -64.3% (active); in test [18], 7.29% (active). The growth in test [19] was -23.5% (active).
Consider `Cc1ccc(-n2nc(C(C)(C)C)cc2NC(=O)NCc2cc(F)ccc2Oc2ccc3c(cnn3CCO)c2)cc1`, for which the growth in test [1] is 17.5%; in test [2], 5.67% (active); in test [3] it was 32.7%; in [4], 48.1%; in [5], 31.3%; in test [6], 33.5%. The growth was -19.5% (active) in test [7]; 7.75% (active) in [8]; 5.06% (active) in test [9]; 0.876% (active) in [10]; 39.7% in test [11]; 19.5% in test [12]. Besides, the growth was -6.07% (active) in test [13]; 4.78% (active) in test [14]; 11.7% in test [15]; 20.2% in test [16]; -10.8% (active) in test [17]; 20% in test [18]. Also, the growth in test [19] was 3.32% (active).
Take `COc1cc2cc(NCc3ccc(Cl)cc3)nc(C)c2cc1OC`: the growth in test [1] is 47%; in test [2] it was 10%; in test [3] it was 96.3%; in test [4], 42.6%; in test [5], 30.9%; in test [6] it was 37.9%. The growth is 31.3% in test [7]; 8.46% (active) in [8]; 5.76% (active) in [9]; 29.9% in test [10]; 64.9% in [11]; 42% in [12]. In addition, the growth in test [13] is 41.4%; in test [14], 44.9%; in test [15], 54.8%; in test [16], 59.8%; in [17], 26%; in [18], 27.9%. The growth in test [19] is 27.6%.
